Activity calls are given as the source filed them. No rule for the calls is given here.
test system: HIV-1 nucleocapsid protein NCp7 (binding to TG oligonucleotide); experiment: HIV Nucleocapsid (AID 346); details: HIV-1 NC / fluorescein-TGTGTGTG probe, fluorescence polarization;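 also: potency is for inhibitors that block NC binding and lower polarization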
In short: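 Inhibition of nucleocapsid binding to single-stranded 5'-TGTGTGTG probe (10 nM) was measured by fluorescence polarization after 1 hr at room temperature with 100 nM protein under high-salt, zinc-containing, reducing conditions.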
Potency is read from the fitted curve at half-maximal effect.

Structure (SMILES)	Potency
COc1ncc2ncc(=O)n(C[C@H]3CCCO3)c2n1	> 20 µM (inactive)
COc1ccccc1-c1nc(NCCN2CCOCC2)c2ccccc2n1	> 20 µM (inactive)
COc1cccc(Cn2c(=O)cnc3cnc(OCc4ccccc4)nc32)c1	> 20 µM (inactive)
Cc1ccccc1-c1nccc(-n2ccnc2)n1	> 20 µM (inactive)
O=c1c(-c2cccc(F)c2)nc2cncnc2n1Cc1ccc(F)cc1	> 20 µM (inactive)
CC(=O)N1CCC2(CCCN(C(=O)Nc3cccc(C#N)c3)C2)CC1	> 20 µM (inactive)
O=c1c(CCc2ccccc2)nc2cncnc2n1-c1ccccc1	> 20 µM (inactive)
CN(C)c1ncc2nc(-c3cn(C)c4ccccc34)c(=O)n(C[C@H]3CCCO3)c2n1	> 20 µM (inactive)
O=C(c1cccc(F)c1)N1CCC2(CCN(Cc3cc(C(F)(F)F)cc(C(F)(F)F)c3)CC2)CC1	> 20 µM (inactive)
O=c1c(-c2cc(F)cc(F)c2)nc2cncnc2n1Cc1ccc(F)cc1	> 20 µM (inactive)
COc1cccc(Nc2ncc3nc(C)c(=O)n(Cc4cccs4)c3n2)c1	> 4 µM (inactive)
c1cncc(CNc2ccnc(-c3cccnc3)n2)c1	> 20 µM (inactive)
COc1ccc(-n2c(=O)c(-c3cccs3)nc3cnc(OC)nc32)cc1	> 20 µM (inactive)
Cc1nc2cnc(N3CCN(C)CC3)nc2n(Cc2cccs2)c1=O	> 20 µM (inactive)
COc1ccccc1CNc1ncnc2ccc(-c3ccc(C(=O)N(C)C)cc3)cc12	> 20 µM (inactive)
Cc1ccccc1-c1cncnc1NCc1cccnc1	> 20 µM (inactive)
CN(C)C(=O)c1ccc(-c2ccc3ncnc(NCc4cccs4)c3c2)cc1	> 20 µM (inactive)
O=C(Nc1cccc(F)c1)N1CCCC2(CCN(C(=O)c3ccco3)CC2)C1	> 20 µM (inactive)
Cn1cccc1C(=O)N1CCC2(CCCN(C(=O)Nc3ccccc3)C2)CC1	> 20 µM (inactive)
O=c1c(-c2ccccc2)nc2cnc(Oc3cccc(Cl)c3)nc2n1C[C@H]1CCCO1	> 20 µM (inactive)

Structure (SMILES)	Potency
CC(=O)NCCNc1ccnc(-c2ccccc2C(F)(F)F)n1	> 20 µM (inactive)
COc1ccc(NC(=O)N2CCC3(CC2)CCN(C(=O)c2cccn2C)CC3)cc1	> 20 µM (inactive)
CN1CCN(c2cc(-c3ccccc3C(F)(F)F)ncn2)CC1	> 20 µM (inactive)
CN1CCN(c2ccnc(-c3ccoc3)n2)CC1	> 20 µM (inactive)
COc1ccccc1CNc1ncncc1-c1ccc(N(C)C)cc1	> 20 µM (inactive)
CS(=O)(=O)N1CCC2(CC1)CN(c1cccc(-c3ccccc3)c1)C2	> 20 µM (inactive)
CC(=O)NCCNc1ncnc2ccc(-c3ccc(C(=O)N(C)C)cc3)cc12	> 20 µM (inactive)
Cc1cccc(CNc2nc(-c3ccc4c(c3)OCO4)nc3ccccc23)c1	> 20 µM (inactive)
O=C(c1ccco1)N1CCC[C@@]2(CCN(c3ccncc3)C2)C1	> 20 µM (inactive)
O=c1cnc2cnc(Oc3ccccc3)nc2n1C[C@H]1CCCO1	> 20 µM (inactive)
COCC(=O)N1CCC2(CC1)CCN(C(=O)Nc1ccc(OC)cc1)CC2	> 20 µM (inactive)
c1cncc(-c2nc(NCc3cccs3)c3ccccc3n2)c1	> 20 µM (inactive)
c1csc(CNc2ccnc(-c3ccoc3)n2)c1	> 20 µM (inactive)
CS(=O)(=O)Nc1cccc(-c2nccc(NCc3ccccc3)n2)c1	> 20 µM (inactive)
CC(C)NC(=O)N1CC2(CCN(C(=O)c3cc(C(F)(F)F)cc(C(F)(F)F)c3)CC2)C1	> 20 µM (inactive)
COCCNc1ncnc2ccc(-c3ccccc3OC)cc12	> 20 µM (inactive)
COCCNc1ncnc2ccc(-c3ccc(C(=O)N(C)C)cc3)cc12	> 20 µM (inactive)
O=S(=O)(c1ccccc1)N1CCC2(CCCN(Cc3nccs3)C2)CC1	> 20 µM (inactive)
O=C(c1ccco1)N1CCC2(CCCN(c3ccncc3)C2)CC1	> 20 µM (inactive)
COc1ccc(CNc2ccnc(-c3ccc(C(=O)N(C)C)cc3)n2)c(OC)c1	> 20 µM (inactive)

— PubChem BioAssay (NCATS)
